In ChEMBL document CHEMBL1157539, “Thousands of chemical starting points for antimalarial lead identification” (Nature, 2010) one finds Inhibition data, which are given here for 13 compounds.

The subject of one experiment is Plasmodium falciparum. Description: GSK_TCMDC: Inhibition of Plasmodium falciparum 3D7 in whole red blood cells, using parasite LDH activity as an index of growth. Test compounds present at 2uM. The experiment is classed as functional.
By Inhibition is commonly meant the change of the read-out against control, counted positive when it falls. Lower therefore signals a response near the control. Take `Cc1cccc2nc(-c3ccc(-c4ccc(NC(=O)C(=O)c5cccn5C)cc4)cc3)[nH]c12`: the Inhibition is reported as 95%.

`O=C(NCCCCN1CCC(C(c2ccccc2)c2ccccc2)CC1)c1ccc(NC(=O)c2ccc(Cl)cc2)cc1` showed an Inhibition of 100%.

For the compound `O=C(NC1CCN(Cc2ccccc2)CC1)c1cc(-c2ccncc2)c(-c2ccc(Cl)c(O)c2)o1.O=C(O)C(F)(F)F`, the Inhibition is listed as 100%.

On to `Nc1nc(-c2ccccn2)nc(-n2nc(-c3cccc(C(F)(F)F)c3)cc2N)n1.O=C(O)C(F)(F)F`, for which the Inhibition is 87%.

Turning to `C[C@H](CNc1ccnc(Nc2ccc3[nH]c(=O)[nH]c3c2)n1)c1ccccc1`, the Inhibition is 99%.

The next experiment relates to Plasmodium falciparum. Description: GSK_TCMDC: Inhibition of Plasmodium falciparum Dd2 in whole red blood cells, using parasite LDH activity as an index of growth. Test compounds present at 2uM. The format is functional.
`Br.CC1(C)NC(N)=NC(=N)N1OCC1CCCCC1`: the Inhibition is given as 97%.

The compound `Cc1cc(CN2CC[C@H](NC(=O)c3ccc(Cl)c(Cl)c3)C2)ccc1OCCN1CCCC1.O=C(O)C(F)(F)F` returned an Inhibition of 92%.

Regarding `COc1cc(NC(=O)/C=C/c2ccc(-c3ccccc3)cc2)ccc1OCCN(C(C)C)C(C)C.Cl`, the Inhibition is 62%.

Regarding `COc1cc2ccccc2c(CON2C(=N)N=C(N)NC2(C)C)c1OC.Cl`, the Inhibition was 10%.

For the compound `O=C(N[C@@H](CC1CCCCC1)C(=O)NCCN1CCCC1)c1ccc(O)c(-c2cccc(C(F)(F)F)c2)c1`, the Inhibition amounted to 55%.

In turn, `N#Cc1ccccc1C1CCN(C2CCC(Nc3cc(-c4cccnc4)ccn3)CC2)CC1` (stereo not drawn) gave an Inhibition of 78%.

For the compound `CC(=O)Nc1ccc(C(=O)Nc2cccc(-c3ccc(-c4nc5ccccc5[nH]4)s3)c2)cn1`, the Inhibition is 91%.

Turning to `Cc1cccc(S(=O)(=O)Nc2cccc(CCN3CCC(N4CCCCC4)CC3)c2)c1`, the Inhibition is given as 13%.
